Measured values from PubChem BioAssay AID489008 (National Center for Advancing Translational Sciences (NCATS), 2010).
Results filed as inconclusive are left out. Activity calls are given as the source filed them. The call rests on the fitted dose curve; in most records, active means well fitted inhibition curve with a large enough effect; inconclusive means small, poorly fitted or top-dose-only effect; inactive means flat fitted curve, though single readings scatter.

biological target: Ferritin light chain (Equus caballus) (UniProt P02791); assay: Confirmation Assay for Identification of Novel General Anesthetics; details: apoferritin 1-aminoanthracene fluorescence displacement; further: nearly all actives have a fitted effect of over 40% in size
Outline: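 Competitive displacement of profluorescent 1-aminoanthracene from 10 uM horse-spleen apoferritin in 50% saturated 1-AMA/PBS; 10 min RT, fluorescence Ex 380/Em 535. Normalized to free 1-AMA and complex; four-parameter Hill fit.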
Potency means the concentration at half of the fitted maximal effect.

Chain of Ferritin light chain (Equus caballus) (P02791 2-175 limits assumed): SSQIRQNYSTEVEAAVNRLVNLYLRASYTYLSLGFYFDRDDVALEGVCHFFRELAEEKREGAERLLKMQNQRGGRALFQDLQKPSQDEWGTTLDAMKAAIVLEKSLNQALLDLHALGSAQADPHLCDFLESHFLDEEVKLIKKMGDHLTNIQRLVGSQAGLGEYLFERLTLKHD

Potency, active:
Cc1ccc(NCc2cccnc2)c(Br)c1 8.91 µM
CNc1nc(C23CC4CC(CC(C4)C2)C3)cs1 15.8 µM
Cc1ccc(-c2ccc(=O)n(CC(=O)NCc3ccco3)n2)cc1 11.2 µM
Cc1cccc(S(=O)(=O)NCCc2ccccc2)c1 14.1 µM
O=C(CSc1ccccn1)C12CC3CC(CC(C3)C1)C2 6.31 µM
Oc1ccc(C(=S)N2CCCCC2)cc1Cl 17.8 µM
CN(C(=O)c1cncc(Br)c1)C1C2CC3CC(C2)CC1C3 (centres undefined) 12.6 µM
Cc1ccccc1Nc1nc2ccccc2s1 14.1 µM
Cc1ccc(S(=O)(=O)NCCC2=CCCCC2)cc1C(N)=O 7.08 µM
CN(C)c1ccc(C(=S)N2CCCCCC2)cc1 25.1 µM
O=S1(=O)CCOCCCN1Cc1ccccc1Br 12.6 µM
Cc1ccc(-c2ccc(=O)n(Cc3ccc(F)cc3)n2)cc1 35.5 µM
O=c1sc2ccccc2c(=O)n1Cc1ccccc1F 8.91 µM
Cc1cc(C(F)(F)F)n(-c2ccc(N)cc2)n1 17.8 µM
Cc1cc(S(=O)(=O)NCCc2ccccc2)c(C)s1 15.8 µM
NC(=O)Nc1ccc(Oc2ncc(C(F)(F)F)cc2Cl)cc1 7.08 µM
O=S(=O)(NCCc1ccccc1)c1ccc(Br)s1 31.6 µM
Cc1ccc(NCc2ccccc2O)c(C)c1 12.6 µM
c1cc2c(cc1NC1CCCCCC1)OCO2 8.91 µM
